Experimental data: PubChem BioAssay (Tox21)
Values joined by “and” are separate entries in the source; they are usually repeats but may differ in a detail not shown here. Equal values may be shown once. Results filed as inconclusive are left out. Entries that show only a call come without a potency. Where a structure was tested more than once in an assay, its records may differ in their call. Active and inactive are the calls of the source. Unless noted, calls come from the whole dose curve; as a rule, active = well fitted curve in the direction sought with a large enough effect in the repeat runs; inconclusive = weak or mixed curves; inactive = no such curve, though single readings can be large; an effect the other way counts as inactive or inconclusive.

Experiments:
[1] = qHTS assay to identify small molecule agonists of the androgen receptor (AR) signaling pathway in the presence of an antagonist - cell viability counter screen (AID 1259379); note: nearly all actives have a fitted effect of over 25% in size; note: potency is the fitted concentration of half-maximal effect
Summary of the method: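 Cytotoxicity is assessed by CellTiter-Fluor in MDA-kb2 cells carrying an MMTV-driven luciferase reporter. Cells receive 3.0uM nilutamide plus compounds at 15 concentrations and incubate 16 hr at 37C without CO2 before fluorescence reading.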

[2] = qHTS assay to identify small molecule agonists of the estrogen receptor beta (ER-beta) signaling pathway - cell viability counter screen (AID 1259380); note: nearly all actives have a fitted effect of over 30% in size
Summary of the method: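 Cytotoxicity is measured in parallel with the reporter screen: after 16 hr compound exposure at 37C and a 2 hr LiveBLAzer step, CellTiter-Glo is added to the same ER-beta-UAS-bla HEK293T wells and luminescence read after 30 min.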

[3] = qHTS assay to identify small molecule antagonists of the estrogen receptor beta (ER-beta) signaling pathway - cell viability counter screen (AID 1259382); note: nearly all actives have a fitted effect of over 55% in size; note: potency is the fitted concentration of half-maximal effect
Summary of the method: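 Cytotoxicity counter screen multiplexed with the beta-lactamase antagonist assay: GripTite HEK293T ER-beta-bla cells were treated 16 hr with test chemicals in the presence of 1nM 17-beta-estradiol, and viability was measured by CellTiter-Glo.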

[4] = target: Estrogen receptor (Homo sapiens) (UniProt P03372); experiment: qHTS assay to identify small molecule agonists of the estrogen receptor alpha (ER-alpha) signaling pathway in the presence of an antagonist (AID 1259383; calls by dose curve; note: nearly all actives have a fitted effect of over 15% in size; note: potency is the fitted concentration of half-maximal effect; for activation: top concentration of the series differs between compounds)
Estrogen receptor (Homo sapiens), sequence (P03372 whole entry, looked up): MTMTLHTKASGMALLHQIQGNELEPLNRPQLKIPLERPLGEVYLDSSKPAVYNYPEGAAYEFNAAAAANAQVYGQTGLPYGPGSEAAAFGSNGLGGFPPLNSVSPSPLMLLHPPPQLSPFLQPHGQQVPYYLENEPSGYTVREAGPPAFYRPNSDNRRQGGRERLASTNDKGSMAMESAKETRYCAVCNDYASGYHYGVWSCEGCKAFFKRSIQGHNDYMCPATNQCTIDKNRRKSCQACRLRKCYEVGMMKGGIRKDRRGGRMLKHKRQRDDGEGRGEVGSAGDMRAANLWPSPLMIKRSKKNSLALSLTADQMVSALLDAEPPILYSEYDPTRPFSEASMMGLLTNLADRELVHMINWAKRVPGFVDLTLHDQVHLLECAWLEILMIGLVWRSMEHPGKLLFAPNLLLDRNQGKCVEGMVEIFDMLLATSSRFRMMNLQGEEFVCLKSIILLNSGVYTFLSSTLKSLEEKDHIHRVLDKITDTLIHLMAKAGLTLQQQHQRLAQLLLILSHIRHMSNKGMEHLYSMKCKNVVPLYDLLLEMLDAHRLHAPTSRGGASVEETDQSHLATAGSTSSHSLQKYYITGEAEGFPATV
Summary of the method: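 Agonist-mode confirmation in the presence of the ER antagonist ICI-182,780 at 10.0nM final. Breast-derived VM7Luc4E2 reporter cells were exposed to compounds for 22hr, and ERE-driven luciferase was quantified by luminescence.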

[5] = qHTS assay to identify small molecule agonists or antagonists of the thyroid stimulating hormone receptor (TSHR) signaling pathway - wild type cell line counter screen (AID 1259384; calls by dose curve)
Summary of the method: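 Counter screen in untransfected Hek293: compounds (15-point titration, triplicate) plus phosphodiesterase inhibitor Ro20-1724 added after 18 h plating; 30 min RT. Intracellular cAMP via competitive d2/cryptate immunoassay, 1 h incubation.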

[6] = target: Thyrotropin receptor (Homo sapiens) (UniProt P16473); experiment: qHTS assay to identify small molecule antagonists of the thyroid stimulating hormone receptor (TSHR) signaling pathway (AID 1259385; calls by dose curve; note: nearly all actives have a fitted effect of over 20% in size; note: potency is the fitted concentration of half-maximal effect)
Thyrotropin receptor (Homo sapiens), sequence (P16473 whole entry, looked up): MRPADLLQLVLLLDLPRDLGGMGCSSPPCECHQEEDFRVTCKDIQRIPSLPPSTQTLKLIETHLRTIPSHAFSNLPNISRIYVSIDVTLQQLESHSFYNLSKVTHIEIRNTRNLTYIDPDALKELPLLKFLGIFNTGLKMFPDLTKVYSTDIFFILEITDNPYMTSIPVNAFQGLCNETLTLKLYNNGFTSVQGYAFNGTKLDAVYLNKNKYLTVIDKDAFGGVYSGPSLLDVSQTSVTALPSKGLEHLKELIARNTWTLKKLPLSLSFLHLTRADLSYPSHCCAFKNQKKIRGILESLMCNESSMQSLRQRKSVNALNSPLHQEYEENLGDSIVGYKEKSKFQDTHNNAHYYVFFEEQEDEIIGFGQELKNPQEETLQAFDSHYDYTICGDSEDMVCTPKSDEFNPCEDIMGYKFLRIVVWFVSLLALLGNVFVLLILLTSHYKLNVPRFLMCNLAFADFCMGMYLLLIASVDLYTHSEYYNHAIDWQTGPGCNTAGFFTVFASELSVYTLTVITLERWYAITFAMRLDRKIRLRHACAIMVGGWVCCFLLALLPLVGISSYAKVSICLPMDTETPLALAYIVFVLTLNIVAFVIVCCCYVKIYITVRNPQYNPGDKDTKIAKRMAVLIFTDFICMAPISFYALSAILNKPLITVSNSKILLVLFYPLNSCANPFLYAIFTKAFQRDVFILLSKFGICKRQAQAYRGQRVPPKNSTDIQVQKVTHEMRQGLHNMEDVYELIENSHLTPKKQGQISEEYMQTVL
Summary of the method: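 Antagonist mode: compound-treated TSHR-expressing HEK293 cells were stimulated with 1.5 ng/mL TSH (final) in presence of Ro20-1724 for 30 min at RT. HTRF cAMP detection after 1 h; each compound tested at 15 concentrations, triplicate.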

[7] = qHTS assay to identify small molecule agonists of the estrogen receptor alpha (ER-alpha) signaling pathway in the presence of an antagonist - cell viability counter screen (AID 1259386);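 note: cells exposed to compounds for 22 h at 37 °C before the viability read; nearly all actives have a fitted effect of over 30% in size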; note: potency is the fitted concentration of half-maximal effect
Summary of the method: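 Cytotoxicity was measured in parallel with the ERE-luciferase agonist screen, in the same wells. The cells were VM7Luc4E2, which endogenously express ER-alpha, and treatment was with compounds plus 10.0nM ICI-182,780 for 22hr.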

[8] = qHTS assay to identify small molecule antagonists of the TGF-beta/Smad signaling pathway - cell viability counter screen (AID 1346824); note: nearly all actives have a fitted effect of over 50% in size
Summary of the method: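 Cytotoxicity counter-screen run in the same wells as the beta-lactamase Smad reporter read: CellTiter-Glo luminescence after 30 min at room temperature. HEK 293T SBE-bla cells had 5 hr compound exposure at 37 C with TGF-beta1 (0.25 ng/mL stock).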

[9] = qHTS assay to identify small molecule agonists of the TGF-beta/Smad signaling pathway - cell viability counter screen (AID 1346829); note: top concentration of the series differs between compounds; nearly all actives have a fitted effect of over 45% in size
Summary of the method: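 Cytotoxicity counter screen: CellTiter-Glo luminescence (30 min, room temperature) measured in the SBE-bla HEK 293T reporter wells after 5 hr compound treatment at 37 C and the 2 hr substrate step.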

[10] = qHTS assay to identify small molecule agonists of the TGF-beta/Smad signaling pathway (AID 1346859; active = well fitted activation curve with a large enough effect in the signal ratio in the repeat runs, not every such curve was filed as active; the % refers to the signal ratio; note: series mostly up to about 77 µM)
Summary of the method: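 Reporter line: HEK 293T with stably integrated SBE-controlled beta-lactamase. Compound exposure lasts 5 hr at 37 C and 5% CO2; substrate loading follows for 2 hr at room temperature, with emission read at 460 and 530 nm.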

[11] = target: Thyrotropin-releasing hormone receptor (Homo sapiens) (UniProt P34981); experiment: qHTS assay to identify small molecule antagonists of the thyrotropin-releasing hormone receptor (TRHR) signaling pathway (AID 1346877; active = well fitted inhibition curve with a large enough effect in the repeat runs, not every such curve was filed as active; note: series mostly up to about 51 µM)
Thyrotropin-releasing hormone receptor (Homo sapiens), sequence (P34981 whole entry, looked up): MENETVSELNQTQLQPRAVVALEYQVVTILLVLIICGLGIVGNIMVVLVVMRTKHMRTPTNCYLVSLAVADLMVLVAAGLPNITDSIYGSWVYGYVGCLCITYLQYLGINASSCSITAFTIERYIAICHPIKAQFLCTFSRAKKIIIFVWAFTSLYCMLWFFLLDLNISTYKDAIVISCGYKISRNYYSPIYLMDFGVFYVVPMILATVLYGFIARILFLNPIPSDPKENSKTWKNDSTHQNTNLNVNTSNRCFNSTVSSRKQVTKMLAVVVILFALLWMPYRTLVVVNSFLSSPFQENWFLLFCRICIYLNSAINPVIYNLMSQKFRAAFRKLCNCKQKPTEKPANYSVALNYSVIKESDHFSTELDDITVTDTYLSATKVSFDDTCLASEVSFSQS
Summary of the method: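 Antagonism is measured as suppression of the calcium response to 1 nM TRH in TRHR-HEK293 cells that have been dye-loaded for 2 h at 37 °C after overnight plating. Each compound is tested at 15 concentrations in triplicate.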

[12] = target: Thyrotropin-releasing hormone receptor (Homo sapiens) (UniProt P34981); experiment: qHTS assay to identify small molecule agonists of the thyrotropin-releasing hormone receptor (TRHR) signaling pathway (AID 1346891; calls by dose curve;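 note: HEK293 cells expressing TRHR with calcium dye readout; series mostly up to about 58 µM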)
Summary of the method: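 Cells: TRHR-Hek293, seeded and incubated 18 h. Dye loading: 2 h at 37 °C. Compound added from DMSO stock by pin tool. Read-out: kinetic calcium fluorescence over 3 min.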

[13] = Human pregnane X receptor (PXR) small molecule agonists, qHTS cell viability counter screen (AID 1346977); note: nearly all actives have a fitted effect of over 50% in size; note: potency is the fitted concentration of half-maximal effect
Summary of the method: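 Cytotoxicity counter screen run in the same wells as the PXR luciferase assay, using PXR-Luc HepG2 cells in charcoal-stripped serum medium. Viability: CellTiter-Fluor fluorescence after 24hr compound treatment.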

[14] = target: Progesterone receptor (Homo sapiens) (UniProt P06401); experiment: qHTS assay to identify small molecule agonists of the progesterone receptor (PR) signaling pathway (AID 1346784; calls by dose curve; note: nearly all actives have a fitted effect of over 30% in size)
Progesterone receptor (Homo sapiens), sequence (P06401 whole entry, looked up): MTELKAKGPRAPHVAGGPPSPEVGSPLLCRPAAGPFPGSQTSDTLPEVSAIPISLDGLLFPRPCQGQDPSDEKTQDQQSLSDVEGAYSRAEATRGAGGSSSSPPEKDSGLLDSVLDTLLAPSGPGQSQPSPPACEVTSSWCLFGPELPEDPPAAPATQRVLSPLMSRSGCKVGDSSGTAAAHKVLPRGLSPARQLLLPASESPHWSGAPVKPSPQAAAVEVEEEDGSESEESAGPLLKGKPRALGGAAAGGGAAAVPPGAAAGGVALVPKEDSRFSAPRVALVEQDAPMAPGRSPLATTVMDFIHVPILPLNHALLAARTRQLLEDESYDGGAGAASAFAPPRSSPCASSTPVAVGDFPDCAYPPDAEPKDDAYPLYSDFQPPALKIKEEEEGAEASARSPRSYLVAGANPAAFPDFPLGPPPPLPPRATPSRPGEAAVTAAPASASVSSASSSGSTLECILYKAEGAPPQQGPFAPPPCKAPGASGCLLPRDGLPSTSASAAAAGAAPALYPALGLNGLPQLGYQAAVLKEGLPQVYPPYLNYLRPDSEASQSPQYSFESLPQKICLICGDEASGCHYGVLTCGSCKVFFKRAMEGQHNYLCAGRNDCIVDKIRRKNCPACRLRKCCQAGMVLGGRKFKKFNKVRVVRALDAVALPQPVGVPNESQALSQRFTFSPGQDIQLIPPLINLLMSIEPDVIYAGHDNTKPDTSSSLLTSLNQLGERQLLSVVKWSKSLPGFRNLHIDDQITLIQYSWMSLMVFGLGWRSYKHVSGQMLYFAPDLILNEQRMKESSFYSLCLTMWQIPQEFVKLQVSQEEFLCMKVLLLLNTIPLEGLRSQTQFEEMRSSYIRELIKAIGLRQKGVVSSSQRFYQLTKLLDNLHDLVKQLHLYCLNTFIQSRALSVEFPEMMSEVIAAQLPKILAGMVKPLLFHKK
Summary of the method: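 Cells (PR-UAS-bla HEK 293T, GripTite) were plated in assay medium containing 2% charcoal-stripped FBS and incubated 6 hr. Test compounds in DMSO were added for 16 hr at 37C. FRET substrate was then loaded for 2 hr at room temperature before fluorescence reading.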

[15] = target: Progesterone receptor (Homo sapiens) (UniProt P06401); experiment: qHTS assay to identify small molecule antagonists of the progesterone receptor (PR) signaling pathway (AID 1346795; active = well fitted inhibition curve with a large enough effect in the signal ratio in the repeat runs, not every such curve was filed as active; the % refers to the signal ratio)
Summary of the method: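 Antagonist mode: compounds tested against 1 nM (final) promegestone stimulation in HEK293T cells expressing PR-UAS-bla reporter, 16 hr at 37C, 5% CO2; beta-lactamase activity detected via B/G FRET substrate after 2 hr at room temperature.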

[16] = qHTS assay to identify small molecule antagonists of the progesterone receptor (PR) signaling pathway - cell viability counter screen (AID 1346798); note: nearly all actives have a fitted effect of over 50% in size; note: potency is the fitted concentration of half-maximal effect
Summary of the method: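 Counter screen for cytotoxicity: viability of PR-UAS-bla HEK293T cells was measured with CellTiter-Glo luminescence following 16 hr compound exposure in the presence of R5020.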

[17] = qHTS assay to identify small molecule agonists of the progesterone receptor (PR) signaling pathway - cell viability counter screen (AID 1346799; calls by dose curve; note: nearly all actives have a fitted effect of over 45% in size; note: potency is the fitted concentration of half-maximal effect)
Summary of the method: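 Cells (PR-UAS-bla HEK293T) are plated at 3,000/well in 2% charcoal-stripped FBS medium, rested 6 hr, dosed and incubated 16 hr at 37C. CellTiter-Glo is then added and luminescence measured after 30 min at room temperature.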

[18] = target: Estrogen receptor beta (Homo sapiens) (UniProt Q92731); experiment: qHTS assay to identify small molecule agonists of the estrogen receptor beta (ER-beta) signaling pathway (AID 1259377; active = well fitted activation curve with a large enough effect in the signal ratio in the repeat runs, not every such curve was filed as active; the % refers to the signal ratio)
Estrogen receptor beta (Homo sapiens), sequence (Q92731 whole entry, looked up, the tested form may be a part): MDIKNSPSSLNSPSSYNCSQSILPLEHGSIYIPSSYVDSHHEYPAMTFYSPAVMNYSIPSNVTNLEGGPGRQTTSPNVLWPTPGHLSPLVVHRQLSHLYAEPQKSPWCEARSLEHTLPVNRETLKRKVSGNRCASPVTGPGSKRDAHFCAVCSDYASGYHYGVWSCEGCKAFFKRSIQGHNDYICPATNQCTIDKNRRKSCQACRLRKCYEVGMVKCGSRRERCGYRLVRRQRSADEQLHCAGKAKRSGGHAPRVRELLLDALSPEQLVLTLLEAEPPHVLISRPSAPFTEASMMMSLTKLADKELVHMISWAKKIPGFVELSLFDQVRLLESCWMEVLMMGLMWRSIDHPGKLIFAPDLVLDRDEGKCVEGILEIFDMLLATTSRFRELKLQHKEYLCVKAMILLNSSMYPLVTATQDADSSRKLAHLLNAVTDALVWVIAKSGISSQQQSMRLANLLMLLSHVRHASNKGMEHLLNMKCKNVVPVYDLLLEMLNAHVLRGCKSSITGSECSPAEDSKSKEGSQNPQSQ
Summary of the method: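 Agonist mode cell assay in GripTite HEK293T cells expressing an ER-beta fusion that drives beta-lactamase from an Upstream Activator Sequence; 16 hr compound exposure at 37C, then 2 h LiveBLAzer B/G FRET substrate at room temperature, fluorescence read-out.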

[19] = target: Androgen receptor (Homo sapiens) (UniProt P10275); experiment: qHTS assay to identify small molecule agonists of the androgen receptor (AR) signaling pathway in the presence of an antagonist (AID 1259381; calls by dose curve; note: nearly all actives have a fitted effect of over 15% in size)
Androgen receptor (Homo sapiens), sequence (P10275 whole entry, looked up): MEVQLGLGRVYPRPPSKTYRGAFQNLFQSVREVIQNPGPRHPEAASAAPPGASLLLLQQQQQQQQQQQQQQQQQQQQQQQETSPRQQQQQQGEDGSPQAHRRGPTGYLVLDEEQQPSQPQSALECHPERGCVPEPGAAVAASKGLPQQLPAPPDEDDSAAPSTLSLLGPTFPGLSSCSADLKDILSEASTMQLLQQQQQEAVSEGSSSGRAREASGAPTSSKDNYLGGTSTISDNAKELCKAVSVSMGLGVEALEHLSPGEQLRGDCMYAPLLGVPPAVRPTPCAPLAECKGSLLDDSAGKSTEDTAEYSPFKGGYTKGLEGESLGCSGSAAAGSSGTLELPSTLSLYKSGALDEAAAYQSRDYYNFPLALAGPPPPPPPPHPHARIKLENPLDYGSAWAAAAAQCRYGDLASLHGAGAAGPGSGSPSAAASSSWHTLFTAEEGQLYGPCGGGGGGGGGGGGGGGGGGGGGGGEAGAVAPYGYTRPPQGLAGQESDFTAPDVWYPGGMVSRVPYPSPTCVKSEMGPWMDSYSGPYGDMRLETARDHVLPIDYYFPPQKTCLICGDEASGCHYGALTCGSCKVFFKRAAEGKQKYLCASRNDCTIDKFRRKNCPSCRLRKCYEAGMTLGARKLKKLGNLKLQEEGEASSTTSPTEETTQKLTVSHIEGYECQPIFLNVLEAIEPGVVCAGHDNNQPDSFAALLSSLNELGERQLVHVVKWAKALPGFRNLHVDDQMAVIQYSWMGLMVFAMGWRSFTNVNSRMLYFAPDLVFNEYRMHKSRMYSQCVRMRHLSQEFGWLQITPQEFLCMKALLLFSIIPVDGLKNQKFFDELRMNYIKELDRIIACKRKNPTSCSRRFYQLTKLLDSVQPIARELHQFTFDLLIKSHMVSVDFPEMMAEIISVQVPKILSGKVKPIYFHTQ
Summary of the method: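 Agonist-mode confirmation screen: human MDA-kb2 cells stably expressing luciferase under an MMTV promoter bearing AR and GR response elements, co-treated with 3.0uM nilutamide (final). Luminescence measured after 16hr compound incubation.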

Q: With CC(C)(c1ccccc1)c1ccc(Nc2ccc(C(C)(C)c3ccccc3)cc2)cc1 as the molecule, how does the Potency [1] read?
A: inactive

Q: What about the Potency [2] of the same molecule?
A: inactive

Q: And the Potency [3]?
A: inactive

Q: And the Potency [4]?
A: inactive

Q: And the Potency [5]?
A: inactive

Q: What about the Potency [6] of the same molecule?
A: inactive

Q: And the Potency [7]?
A: inactive

Q: What about the Potency [8] of the same molecule?
A: inactive

Q: What about the Potency [9] of the same molecule?
A: inactive

Q: What about the outcome [10] of the same molecule?
A: inactive

Q: What about the Potency [11] of the same molecule?
A: inactive

Q: And the Potency [12]?
A: inactive

Q: What about the Potency [13] of the same molecule?
A: inactive

Q: For O=C(Oc1ccccc1)c1ccccc1O, which Potency [1] is on record?
A: inactive

Q: What about the Potency [2] of the same molecule?
A: inactive

Q: What about the Potency [3] of the same molecule?
A: inactive

Q: What about the Potency [4] of the same molecule?
A: inactive

Q: What about the Potency [5] of the same molecule?
A: inactive

Q: And the Potency [6]?
A: inactive

Q: And the Potency [7]?
A: inactive

Q: And the Potency [14]?
A: inactive

Q: What about the Potency [15] of the same molecule?
A: inactive

Q: What about the Potency [16] of the same molecule?
A: inactive

Q: And the Potency [17]?
A: inactive

Q: What about the Potency [8] of the same molecule?
A: inactive

Q: And the Potency [9]?
A: inactive

Q: What about the outcome [10] of the same molecule?
A: inactive

Q: And the Potency [13]?
A: inactive

Q: With CC(C)CCCCCCc1ccc(O)cc1 as the molecule, how does the outcome [18] read?
A: inactive

Q: What about the Potency [1] of the same molecule?
A: 27.8 µM (active) and inactive

Q: What about the Potency [3] of the same molecule?
A: 5.54 µM (active) and inactive

Q: What about the Potency [4] of the same molecule?
A: 15.6 µM (active) and 27.3 µM (active)

Q: What about the Potency [7] of the same molecule?
A: 27.8 µM (active) and inactive

Q: What about the Potency [17] of the same molecule?
A: 4.94 µM (active) and inactive

Q: What about the Potency [9] of the same molecule?
A: inactive

Q: And the outcome [10]?
A: inactive

Q: What about the Potency [11] of the same molecule?
A: inactive

Q: And the Potency [12]?
A: inactive

Q: And the Potency [13]?
A: 50.1 µM (active)

Q: Which Potency [1] does the source give for CCCC(=O)c1ccccc1 here?
A: inactive

Q: And the Potency [2]?
A: inactive

Q: And the Potency [19]?
A: inactive

Q: And the Potency [3]?
A: inactive

Q: What about the Potency [5] of the same molecule?
A: inactive

Q: What about the Potency [6] of the same molecule?
A: inactive

Q: What about the Potency [7] of the same molecule?
A: inactive

Q: And the Potency [14]?
A: inactive

Q: What about the Potency [15] of the same molecule?
A: inactive

Q: And the Potency [17]?
A: inactive

Q: What about the Potency [8] of the same molecule?
A: inactive

Q: What about the Potency [9] of the same molecule?
A: inactive

Q: And the outcome [10]?
A: inactive

Q: And the Potency [11]?
A: inactive

Q: What about the Potency [12] of the same molecule?
A: inactive

Q: What about the Potency [13] of the same molecule?
A: inactive

Q: Which results are given for CNCCC(Oc1ccc(C(F)(F)F)cc1)c1ccccc1 (stereo not given)?
A: outcome [18]: inactive; Potency [1]: 53.8 µM (active) and 26.6 µM (active); Potency [3]: 24 µM (active) and 11.9 µM (active); Potency [6]: 67.7 µM (active) and inactive; Potency [7]: inactive; Potency [16]: 60.3 µM (active) and 29.8 µM (active); Potency [17]: 30.2 µM (active) and 13.3 µM (active); Potency [8]: inactive; Potency [9]: inactive; outcome [10]: inactive; Potency [11]: inactive; Potency [12]: inactive; Potency [13]: 24 µM (active) and 26.6 µM (active)

Q: What does the source list for NC(N)=NC(=O)Cc1c(Cl)cccc1Cl?
A: Potency [1]: inactive; Potency [2]: inactive; Potency [3]: inactive; Potency [5]: inactive; Potency [6]: inactive; Potency [7]: inactive; Potency [14]: inactive; Potency [15]: inactive; Potency [16]: inactive; Potency [17]: inactive; Potency [8]: inactive; Potency [9]: inactive; outcome [10]: inactive; Potency [11]: inactive; Potency [12]: inactive; Potency [13]: inactive

Q: Which Potency [1] does the source give for CCn1cc(C(=O)O)c(=O)c2cc(F)c(N3CCNC(C)C3)c(F)c21 (stereo not given) here?
A: inactive

Q: What about the Potency [2] of the same molecule?
A: inactive

Q: And the Potency [3]?
A: inactive

Q: And the Potency [4]?
A: inactive

Q: What about the Potency [5] of the same molecule?
A: inactive

Q: What about the Potency [6] of the same molecule?
A: inactive

Q: And the Potency [7]?
A: inactive

Q: And the Potency [14]?
A: inactive

Q: And the Potency [15]?
A: inactive

Q: What about the Potency [16] of the same molecule?
A: inactive

Q: And the Potency [17]?
A: inactive

Q: And the Potency [8]?
A: inactive

Q: And the Potency [9]?
A: inactive

Q: What about the outcome [10] of the same molecule?
A: inactive

Q: And the Potency [13]?
A: inactive

Q: Which results are given for CCc1cc(C(C)(C)C)c(O)c(C(C)(C)C)c1?
A: Potency [1]: inactive; Potency [2]: inactive; Potency [3]: inactive; Potency [5]: inactive; Potency [6]: inactive; Potency [7]: inactive; Potency [14]: inactive; Potency [15]: inactive; Potency [16]: inactive; Potency [17]: inactive; Potency [8]: inactive; Potency [9]: inactive; outcome [10]: inactive; Potency [11]: inactive; Potency [12]: inactive; Potency [13]: inactive

Q: For NCCO, which Potency [1] is on record?
A: inactive

Q: What about the Potency [2] of the same molecule?
A: inactive

Q: What about the Potency [3] of the same molecule?
A: inactive

Q: What about the Potency [4] of the same molecule?
A: inactive

Q: What about the Potency [5] of the same molecule?
A: inactive

Q: What about the Potency [6] of the same molecule?
A: inactive

Q: And the Potency [7]?
A: inactive

Q: What about the Potency [14] of the same molecule?
A: inactive

Q: And the Potency [15]?
A: inactive

Q: And the Potency [16]?
A: inactive

Q: And the Potency [17]?
A: inactive

Q: And the Potency [8]?
A: inactive

Q: What about the Potency [9] of the same molecule?
A: inactive

Q: And the outcome [10]?
A: inactive

Q: And the Potency [13]?
A: inactive
